Source: the supplement of paper PMC10681739

target: RUNX1 (UniProt Q01196); test: RUNX1 binding intensity (PBM fluorescence) in presence of ETS1, normalised to RUNX1-only experiment (arbitrary fluorescence units); higher = stronger binding; details: RUNX1 concentration 2 nM; ETS1 concentration 25 nM
Experimental: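 Cooperative gcPBM on 36-bp genomic probes with neighbouring ETS1 and RUNX1 sites. Recombinant human RUNX1 (2 nM) was incubated alone or with ETS1 (25 nM) and detected with anti-RUNX1 antibody plus Alexa488 secondary. Values are medians over 4 replicate spots; the RUNX1+ETS1 data were normalised to the RUNX1-only data. The probes sit in constant array flanks that are not printed.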
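Note: Full-length recombinant human ETS1 or RUNX1 bound to double-stranded 36-bp genomic probes on microarrays, detected by protein-specific primary antibody and Alexa488 secondary, spot fluorescence as median of four replicate spots.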

Chain of RUNX1 (Q01196 whole entry): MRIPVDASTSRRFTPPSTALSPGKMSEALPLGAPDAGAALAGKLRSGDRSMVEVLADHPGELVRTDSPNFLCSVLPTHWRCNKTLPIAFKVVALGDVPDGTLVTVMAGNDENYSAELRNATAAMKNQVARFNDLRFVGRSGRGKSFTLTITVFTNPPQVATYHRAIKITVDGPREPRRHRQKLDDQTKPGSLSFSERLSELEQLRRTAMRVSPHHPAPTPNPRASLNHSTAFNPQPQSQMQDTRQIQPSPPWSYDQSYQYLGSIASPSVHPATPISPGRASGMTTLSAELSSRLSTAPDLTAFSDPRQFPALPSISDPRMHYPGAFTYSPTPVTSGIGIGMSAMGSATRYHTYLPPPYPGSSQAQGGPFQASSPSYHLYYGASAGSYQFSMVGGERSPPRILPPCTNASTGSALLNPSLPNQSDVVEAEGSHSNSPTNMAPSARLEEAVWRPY

Sequence | RUNX1 binding intensity
CTGCCGCGACAGACAGGATGTGGCTTCTGCTCTGTC | 1960
TATATGCACAGGAAGTCCCTTACAACCCACTCTGTT | 1130
TGACATTTCCGGCCCCACCTCGGCCCGCAGCGCCGC | 2320
GCACCGTACCCGGAACTGCTCCCTCCCGCAGGCGCA | 950
GTTTGAAGGGAAGTGGGTGTTGACCTGCGGGCAACT | 969
GTGGTCTCTCCCGGAAAAACCACTTCCACCGAGAAC | 1270
GGCTGTGCTTCAGGATGTGGTAATGCTTGGGAGGCG | 1360
GTGGTCTCTGCCACTTCCTGTGGTGTAAACAGTCTC | 2890
GTGGCGAAAGTGCGGATGCGAAACCGCTGGCTCGGC | 881
CTCCTCCCCCACTTCCTATTTTTACCGCAGTTGCAC | 7610
GCCACTTCCGGTCACTCCCCGCTGCGGCCTCGCGCT | 3940
CAACGGCGTAGCCGGAAGTCAGTGGTTTTCGCCCCA | 1650
GAAGCTACTCTGGTTTCCTGTGGTTTTCTGAGCACT | 2900
TCGCTTCCGGTGTCGGTTACAGACTGTGGTTGCCAT | 3330
TGGCGGGAGAACTTCCCCCTGTGCGGTCGCGACGTG | 943
TGCTTCTGAGGAAGTGATCTGTGGTCAAAGAAAGAA | 1180
GAGAAAAGAGACTGAGGATGTGGTTTGGGGTGTGGG | 1050
CTACGACTTCCGTGATGCCTTGCGGTTGCTGTAGCC | 8450
TAAGAGATTTCCTGTAAAGGTAACCACCAGCAAAGA | 1230
CCTCTTGCTGCCTCTTCCTGTGGTCTTTTCTCTGTC | 2720

Sequence | RUNX1 binding intensity
CTCACAGAAGAGGCAGGAAGTGGTTTGAGTTATCAT | 1590
TTGGTTGTTGCCAGAGGATGTGGGTTGGCGGGGGAG | 933
TGAGTCACATCCTGCAGGGCTGCGGTATCCTGGCTT | 3310
CCCCGCGGAACTCTGGCACAGTCAGCTGACCGCAGA | 1440
CACTTCCTCTGTGACTGCAGGTTTCCAACCACAAGC | 2370
ACACAGAGAGTGAGAGGAAGTGGTTTAGAGATGAGA | 1050
CATGGTTGTTATTTCCTCACCACAATATGTGACATT | 1300
AGGCTTCCGGCCACGCCCCCTTCCCGCGGTTGCTAG | 2360
CTTCTACTTCCTGCCCCGCCCCCAGCTGTGGTCACA | 3430
ACCAGAAGCACTGCAGGATGTGGTATCAAGACGCCT | 1160
GACCAATGTAAACAAGGATGTGGGTTCTCCGGCCAC | 1190
CACTTCCGGGTCGTCAGCTCAGTTCTGCGGTTTCTG | 12800
ATACAGACACAGGAAGTTGTGGGGAGTGCAAAAGCC | 1530
AGCGGCCGAAGGAAGTGACGTTTGCGGCAGTAAGGC | 1300
TCCCTTACCTTCCTGCTGCCACCAAACCACCAAACC | 3260
GCAGCTCTGGCAGGATGCGGTTAAATATGTATCCAC | 7800
CGCCGGCTCCCGGATGTTGTGGGGATCAGCGCCCGC | 1260
AACTTAGCTTCCGGGAAGAAGGCGAGCGGTGGGAGG | 1400
GCAGGGGCCCATTTCCTGCCACAAGCCCACACAGGA | 1750
CCGCCCTAGAGCAGGAAATAGCGGTCAGCGCCAGCT | 1980
